We go through 103 molecules from PubChem BioAssay AID932 (The Scripps Research Institute Molecular Screening Center, 2007).

About 5,100 (2.5%) of roughly 200,000 compounds were called active.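 Rule for the calls: active = activation above the screen-wide mean activation plus 3 SD (cut at about 130% in these data); inactive = the rest.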 The entries come from a sample that favours actives as a whole.

A short description of this assay: potentiators of IFN-gamma driven STAT1 reporter – cell-based, HTS, luciferase reporter, primary screen (AID 932).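 Note: raw ratio to IFN-gamma control signal so 100% means no change and 0% no light.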 As to conditions: NIH 3T3 STAT1-luciferase reporter, luminescence, at 5.5 µM, hits give high values, 100% = IFN-gamma alone, no compound. Background: A reporter such as luciferase makes a cellular process visible.
For `C=CCn1c(C)cc(C2=NNC(=NCC)SC2)c1C`, the activation (% of control) was 15.6% (inactive).
As for `COc1ccc(CCNC(=O)/C(C#N)=C2\N=C(NC(=O)c3cccs3)c3ccccc32)cc1`, the activation (% of control) was 95.7% (inactive).
As for `Cc1ccc(S(=O)(=O)N(NC2=NS(=O)(=O)c3ccccc32)C(=O)c2ccccc2)cc1`, the activation (% of control) is 106% (inactive).
For the molecule `Cc1ccccc1-n1cc(CNC(=O)CC2C(=O)NCCN2C/C=C/c2ccccc2)cn1` (stereo not drawn), the activation (% of control) was 100% (inactive).
As for `CCNC(=O)CC1C(=O)N(c2ccc(OC)cc2)C(=S)N1CCc1ccncc1` (stereo not drawn), the activation (% of control) was 105% (inactive).
As to `COc1ccccc1Cn1c(C)nnc1-c1cnn(C)c1N`, the activation (% of control) was 93.2% (inactive).
Turning to `Cc1nn(-c2ccccc2)c2c1C(c1cccc([N+](=O)[O-])c1)N(c1ccccc1)C(=O)N2` (stereo not drawn), the activation (% of control) was 97.4% (inactive).
The figure for `COc1ccc(C(=O)NC2CCN(C(=S)NCCc3ccccc3)CC2)cc1` is 91.9% (inactive).
On to `COc1ccccc1-n1c(C)nc2cc(C(=O)NCc3ccc4c(c3)OCO4)ccc21`, for which the activation (% of control) was 98.5% (inactive).
Consider `O=C(c1ccc(Cl)cc1)c1cnc(Nc2ccccc2)s1`, for which the activation (% of control) was 119% (inactive).
Take `COc1cccc(C(=O)Nc2ccc(NC(=O)c3ccco3)cn2)c1`: the activation (% of control) is 108% (inactive).
As to `COc1cccc(-n2c(=O)c3c(C)c(C(=O)N(C)C)sc3n(CC(=O)NCCc3ccc(OC)c(OC)c3)c2=O)c1`, the activation (% of control) is 97.9% (inactive).
For `COc1ccc(-n2nc3c(c2NC(=O)c2ccc(N4C(=O)CCC4=O)cc2)CSC3)cc1`, the activation (% of control) was 96.7% (inactive).
On to `COc1ccc(OC)c(Nc2nc(-c3ccc(O)c(O)c3)cs2)c1`, for which the activation (% of control) was 102% (inactive).
As to `Cc1nonc1NC(=O)CSc1nc2ccccc2cc1C#N`, the activation (% of control) was 117% (inactive).
`COc1ccc(-n2c(C)nn(CC3CC3)c2=O)cc1`: the activation (% of control) is 97.8% (inactive).
With `COc1cccc(C(=O)Nc2nc3ccc(S(C)(=O)=O)cc3s2)c1` the figure was 119% (inactive).
For `Cc1cccc(-n2c(C)cc(/C=N\NC(=O)c3cccs3)c2C)c1`, the activation (% of control) is 140% (active).
Regarding `CC(=O)Nc1ccc(NC(=S)NC(=O)/C=C/c2ccccc2)cc1`, the activation (% of control) was 87.3% (inactive).
The figure for `COc1cc(/C=C2/C(=O)ON=C2C)ccc1OCc1ccccc1F` is 129% (active).
Turning to `Cc1cc(N/C=C\C(=O)c2ccc(Cl)c(Cl)c2)no1`, the activation (% of control) is 135% (active).
Turning to `N#Cc1ccccc1NC(=O)c1cccc(COc2ccc(Cl)cc2Cl)c1`, the activation (% of control) was 132% (active).
As for `CC(C)C(=O)Nc1ccc(C(=O)NNC(=O)c2cccs2)cc1`, the activation (% of control) is 102% (inactive).
As to `CC(=O)Nc1ccc(Nc2c3ccccc3nc3ccccc23)cc1`, the activation (% of control) is 137% (active).
On to `NC(=S)N/N=C/c1ccc([N+](=O)[O-])cc1`, for which the activation (% of control) is 121% (inactive).
With `CC(C)(C)C(=O)CSc1nc2ccccc2o1` the figure was 150% (active); with `Cc1ccc(NC(=O)c2cc(-c3ccc(C)o3)nc3ccccc23)nc1`, 91.3% (inactive).
Turning to `O=C(Nc1ccc2c(c1)OCCO2)C1CCCN(c2ncccn2)C1` (stereo not drawn), the activation (% of control) is 143% (active).
As to `CC(=O)c1cccc(CN2CCC(CO)(Cc3ccccc3)CC2)c1`, the activation (% of control) is 96% (inactive).
With `Cc1noc(NS(=O)(=O)c2ccc(N/C=C/C(=O)c3ccccc3)cc2)c1C` the figure was 113% (inactive).
Consider `Cc1c(C(=O)NCc2ccccc2)cnn1-c1ccccc1`, for which the activation (% of control) was 101% (inactive).
On to `Cc1ccc(-c2cn3cc(C)ccc3n2)cc1`, for which the activation (% of control) is 12.9% (inactive).
As to `Cc1ccc(-c2csc(NNC(=O)c3ccccc3)n2)cc1`, the activation (% of control) is 102% (inactive).
The figure for `COCCn1c(N)c(N(Cc2ccccc2)C(=O)C2CCCCC2)c(=O)[nH]c1=O` is 98% (inactive); for `CN1CCN(C(=O)/C(=C\c2ccc3c(c2)OCO3)NC(=O)c2cccs2)CC1` it is 98.7% (inactive).
Turning to `COc1cc(/C=N/n2c(C)n[nH]c2=S)ccc1OCc1ccccc1`, the activation (% of control) was 144% (active).
For `Cn1c(=NC(=O)C2CC2)sc2cc(F)cc(F)c21`, the activation (% of control) was 108% (inactive).
Regarding `COc1ccc(-c2nn3c(-c4ccccc4)nnc3s2)cc1OC`, the activation (% of control) was 114% (inactive).
For the molecule `CN(C)N(C)C(=O)C(O)(c1ccccc1)c1ccccc1`, the activation (% of control) is 93.5% (inactive).
As to `Cc1cccc(/C(N)=N/OC(=O)c2ccccc2Cl)c1`, the activation (% of control) was 138% (active).
The figure for `Cc1occc1C(=O)N1CCCc2ccccc21` is 104% (inactive); for `Cc1nnc(SCC2=C(C(=O)O)N3C(=O)C(NC(=O)Cn4nc(C)c(Cl)c4C)C3SC2)s1` (stereo not drawn) it is 99.2% (inactive).
For `O=C(N/N=C/C=C/c1ccco1)c1cccs1`, the activation (% of control) is 127% (inactive).
In the case of `Cc1ccc(NC(=O)c2c(NC(=O)CCC(=O)O)sc3c2CCCCC3)cc1`, the activation (% of control) was 105% (inactive).
Consider `O=C(NC(=S)Nc1cccc(-c2ccc(CO)o2)c1)c1cccs1`, for which the activation (% of control) was 93.4% (inactive).
In the case of `CCOC(=O)CNC(=O)c1nn(-c2cccc(OC)c2)c(=O)c2ccccc12`, the activation (% of control) was 130% (active).
As to `Cc1cccc(-n2c(O)c(C=Nc3ccccc3N)c(=O)[nH]c2=O)c1`, the activation (% of control) is 156% (active).
On to `O=C(CC1C(=O)NCCN1Cc1ccc(-c2ccccc2)cc1)NCC1CCOCC1` (stereo not drawn), for which the activation (% of control) is 102% (inactive).
`CCc1nnc(NS(=O)(=O)c2ccc(NC(=S)NC(=O)c3cccs3)cc2)s1`: the activation (% of control) was 109% (inactive).
`CC1(C)C(c2cccs2)=[N+]([O-])C2(CCCCC2=O)N1O` (stereo not drawn): the activation (% of control) is 105% (inactive).
On to `COc1ccc(/C(N)=N/OC(=O)CCCc2ccccc2)cc1`, for which the activation (% of control) was 108% (inactive).
The figure for `N#Cc1c(NC(=O)C2CC(Cl)=CCC2C(=O)O)sc2c1CCCCC2` (stereo not drawn) is 103% (inactive); for `CC1=C(C(=O)N(C)C)C(c2ccccc2OC(F)F)NC(=O)N1` (stereo not drawn) it is 104% (inactive).
For `N#Cc1ccc(OCc2nnc(-c3ccc([N+](=O)[O-])cc3)o2)cc1`, the activation (% of control) was 99.1% (inactive).
Take `COc1ccc(-c2csc(-c3cccs3)n2)cc1OC`: the activation (% of control) was 182% (active).
On to `Cc1cccc(NC(=S)NC(=O)c2ccc(Br)o2)c1`, for which the activation (% of control) was 125% (inactive).
With `COc1cc(/C=N\Nc2ccc([N+](=O)[O-])cn2)ccc1OCC(=O)O` the figure was 98% (inactive); with `O=C(CC1CCCCC1)NCc1ccco1`, 108% (inactive); with `Cc1cccc(-c2noc(-c3ccc(F)cc3)n2)c1`, 152% (active).
The figure for `Cc1cc(C2=NNC(=Nc3ccc(S(=O)(=O)N4CCOCC4)cc3)SC2)c(C)n1CC1CCCO1` (stereo not drawn) is 99.8% (inactive); for `COc1ccc(/C=N/S(=O)(=O)c2ccccc2)cc1OC` it is 107% (inactive).
For `CCOC(=O)C1CCN(CCC(=O)Nc2cccc(C)c2)CC1`, the activation (% of control) was 98.8% (inactive).
As to `COc1ccc(C(=O)NC2CCN(C(=S)Nc3ccccc3)CC2)cc1`, the activation (% of control) was 88.7% (inactive).
The figure for `CN(Cc1ccccc1)C(=O)CCc1ccccc1` is 104% (inactive); for `Cc1ccc(NC(=O)Nc2ccccc2)c(Br)c1` it is 164% (active); for `COc1ccc2c(c1)CCc1c(C(=O)Nc3c(C)n(C)n(-c4ccccc4)c3=O)noc1-2` it is 106% (inactive).
With `CCC(C)N(C(=O)COC(=O)C1C(C(=O)OC)=C(C)NC(C)=C1C(=O)OC)C1CCS(=O)(=O)C1` (stereo not drawn), the activation (% of control) was 102% (inactive).
Regarding `O=C(N/N=C/c1ccc([N+](=O)[O-])cc1)C(=O)N1CCCC1`, the activation (% of control) is 107% (inactive).
Turning to `COCc1c(C(=O)OCc2c(C)noc2C)oc2ccccc12`, the activation (% of control) is 100% (inactive).
`O=C(Nc1ccc(Sc2ccc(Br)cc2)cc1)c1ccco1`: the activation (% of control) is 93.9% (inactive).
With `CC1CN(/C=C/C(=O)C(F)(F)F)CC(C)O1` (stereo not drawn), the activation (% of control) is 95.8% (inactive).
Regarding `O=C(O)CCCCCNc1ncnc2ccc(Br)cc12`, the activation (% of control) was 104% (inactive).
Regarding `CCC(=O)Nc1c(C)n[nH]c1C`, the activation (% of control) was 102% (inactive).
`Cc1noc(C)c1S(=O)(=O)Nc1ccc(C(=O)N2CCN(c3ccc(F)cc3)CC2)cc1`: the activation (% of control) was 98.8% (inactive).
The figure for `O=C(/C=C/NCc1ccc(F)cc1)c1ccccc1` is 117% (inactive); for `O=c1c2ccccc2nc(N/N=C/c2ccccc2)n1O` it is 113% (inactive).
With `O=C(NCc1ccccc1Cl)c1csc2c1CCCCC2` the figure was 107% (inactive).
On to `CCOCCCNC(=O)C(NC(=O)Cc1c[nH]c2ccccc12)c1ccc(OC)cc1` (stereo not drawn), for which the activation (% of control) is 87.9% (inactive).
Regarding `CCOC(=O)C(C)n1cnc2sc(C)c(C)c2c1=O` (stereo not drawn), the activation (% of control) was 105% (inactive).
For the molecule `Cc1ccc(C(=O)OCc2nc(N)nc(Nc3ccccc3C)n2)cc1`, the activation (% of control) was 96.8% (inactive).
As for `C=CCN(c1ccc(Cl)cc1)S(=O)(=O)c1cccc(C(=O)OCC(=O)N(C)C)c1`, the activation (% of control) was 97.2% (inactive).
Turning to `CCOC(=O)CSc1nc2ccc(C)cc2[nH]1`, the activation (% of control) was 111% (inactive).
`O=C(CSc1nc2ccccc2[nH]1)c1cccs1`: the activation (% of control) is 136% (active).
For the molecule `C/C(=N\Nc1ncc(Cl)cc1Cl)c1ccc(S(=O)(=O)NCc2ccco2)cc1`, the activation (% of control) is 131% (active).
With `c1ccc2cc3c(NCCN4CCOCC4)ccnc3cc2c1`, the activation (% of control) was 137% (active).
The figure for `CN(C(=O)c1ccno1)c1nnc(-c2cccnc2)s1` is 102% (inactive); for `NS(=O)(=O)c1ccc(NC(=O)COC(=O)c2ccc(Cl)nc2)cc1` it is 103% (inactive); for `Cc1nc2ccc(C(=O)O)cc2[nH]1` it is 96.9% (inactive).
In the case of `COc1ccc(NC(=O)CN2C(=O)C(c3ccccc3)=NC23CCCCCC3)cc1OC`, the activation (% of control) is 104% (inactive).
`O=C(O)c1ccc(NS(=O)(=O)c2ccc3c(c2)C(=O)c2cc(S(=O)(=O)Nc4ccc(C(=O)O)cc4)ccc2-3)cc1`: the activation (% of control) is 95.5% (inactive).
Turning to `O=C(Nn1c(SCc2ccc([N+](=O)[O-])cc2)nc2ccccc2c1=O)c1ccc(F)cc1`, the activation (% of control) was 150% (active).
With `O=C(/C=C\NCC(=O)c1ccccc1)c1ccccc1` the figure was 104% (inactive).
On to `Cc1nccc(-c2ccc(-n3c(C)ccc3C)cc2)n1`, for which the activation (% of control) is 101% (inactive).
The figure for `OC1CCCN(c2ncnc3c2nnn3Cc2c(F)cccc2Cl)C1` (stereo not drawn) is 102% (inactive); for `Cc1ccc(-n2c(C)cc(/C=C(\C#N)C(=O)NCC3CCCO3)c2C)cc1` (stereo not drawn) it is 140% (active); for `CCNC(=O)N1c2ccccc2Sc2ccccc21` it is 98% (inactive).
On to `Cc1ccc(NC(=O)CC2S/C(=N/N=C3\CCCc4ccccc43)NC2=O)cc1` (stereo not drawn), for which the activation (% of control) is 107% (inactive).
With `Cc1ccc(-c2csc(NC(=O)c3cnccn3)n2)cc1C`, the activation (% of control) is 105% (inactive).
On to `CSCCC(=O)N1CCCC(CNC(=O)c2ccccc2Cl)C1` (stereo not drawn), for which the activation (% of control) was 96.7% (inactive).
For the molecule `CCc1ccc(/C=C2\SC(N3CCOCC3)=NC2=O)cc1`, the activation (% of control) was 103% (inactive).
Turning to `COC(=O)c1cccc([N+](=O)[O-])c1CS(=O)(=O)c1ccc(C)cc1`, the activation (% of control) is 98.8% (inactive).
With `Cn1c(=N)n(CC(O)c2cccs2)c2ccccc21` (stereo not drawn) the figure was 95.5% (inactive).
As for `Cc1ccc(S(=O)(=O)Nc2nc(C)cc(N/N=C/c3ccc(O)cc3)n2)cc1`, the activation (% of control) is 95.6% (inactive).
